Experimental findings from PubChem BioAssay (Tox21) are described below.

Records with an inconclusive call do not appear. Where a call stands in place of a potency, no number is given. Active and inactive are the calls of the source. Calls come from the whole dose curve; as a rule, active = well fitted cell-killing curve with a large enough effect in the repeat runs; inconclusive = weak or mixed curves, or effect the other way; inactive = flat fitted curve, though single readings scatter.

A short description of this assay: cAMP Responsive Elements (CRE) small molecule agonists, cell-based qHTS assay: qHTS cell viability counter screen (AID 2060914).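 Note: viability read after 3 h of compound exposure; nearly all actives have a fitted effect of over 50% in size.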 Conditions: CRE-bla HEK293T viability, CellTiter-Glo luminescence, 5 h; series mostly up to 92.4 µM. The text has this: National Center for Advancing Translational Sciences [NCATS]
Division of Preclinical Innovation [DPI]
U.S. Environmental Protection Agency [EPA]
National Institutes of Environmental Health Sciences [NIEHS]
National Toxicology Program [NTP]
U.S. Food and Drug Administration [FDA]
CREB (cyclic-AMP Responsive Element Binding Protein) is a cellular transcription factor. It binds to certain DNA sequences called cAMP Responsive Elements (CRE) and regulates the transcription of the genes. […] This cell line can be used to find agonists/antagonists of the cyclic AMP signaling pathway. The activation of the report gene under culture conditions can be detected by fluorescence intensity. This cell line has been used to screen the Tox21 10K compound library to identify agonists that induce oxidative stress. The cytotoxicity of the Tox21 compound library against the CRE-bla cell line was tested in parallel by measuring the cell viability using CellTiter-Glo assay (Promega, Madison, WI) in the same wells.
Tox21 Assay Protocol Summary:
CRE-bla Hek 293T cells were suspended in assay medium (DMEM containing 10% dialyzed FBS, 0.1 mM NEAA, 1 mM sodium pyruvate and 25 mM HEPES) and dispensed at 2,000 cells/5 uL /well into 1536-well black wall/clear bottom plates using a Multidrop Combi (ThermoFisher Scientific, Waltham, MA) dispenser. After the assay plates were incubated at 37 C/5% CO2 for 18 hrs, 23 nL of compounds dissolved in DMSO, positive controls or DMSO only was transferred to the assay plate by a pintool workstation (Kalypsys, San Diego, CA). After the plates were incubated at 37 C/5% CO2 for 3 hrs, 1 uL of LiveBLAzer B/G FRET substrate (Invitrogen, Carlsbad, CA) was added to each well using Bioraptr Flying Reagent Dispenser (FRD, Aurora Discovery, San Diego, CA). The plates were incubated at room temperature for 2 h, then fluorescence intensities were measured using an Envision plate reader (PerkinElmer, Shelton, CT) at Excitation 405nm, Emission 460nm and 530nm. The % activity was determined from the ratio of 460nm/530nm. For cell viability readout that measures cytotoxicity, 4 uL /well of CellTiter-Glo reagent was added into the assay plates using Bioraptr FRD. After 30 min incubation at room temperature, the luminescence intensity in the assay plates was measured using a ViewLux (PerkinElmer, Shelton, CT) plate reader.
For orientation: qHTS replaces the single test concentration by a dilution series.
`C[Si](C)(C)C`: the Potency result was “inactive”.

Consider `COc1ccc(-c2nc3ccc(C4=NNC(=O)CC4C)cc3[nH]2)cc1` (stereo not given), for which the Potency result is “inactive”.

Regarding `C=CC(=O)NC(C)C`, the Potency entry is “inactive”.

For the compound `CCCCCCCCCCCCCCCCOP(=O)([O-])OCC[N+](C)(C)C`, the Potency result was “inactive”.

In the case of `CC(=O)OC1CCC(C(C)(C)C)CC1` (stereo not given), the Potency entry is “inactive”.

As for `Nc1ccc([N+](=O)[O-])c(C(F)(F)F)c1`, the Potency entry is “inactive”.

As for `O=c1c(O)c(-c2ccc(O)c(O)c2)oc2cc(O)cc(O)c12`, the Potency entry was “inactive”.

As for `Nc1ccc(Cl)cc1[N+](=O)[O-]`, the Potency result was “inactive”.

Take `Brc1ccc(-c2ccccc2)cc1`: the Potency result is “inactive”.

Turning to `CCCCNC(=O)NS(=O)(=O)c1ccc(N)cc1`, the Potency result is “inactive”.

As for `COc1cc(S(N)(=O)=O)cc(C(=O)O)c1OC`, the Potency entry is “inactive”.

For `CCCCCCCCC`, the Potency entry was “inactive”.

Turning to `CC(CC(=O)Cl)CC(C)(C)C` (stereo not given), the Potency entry is “inactive”.

Regarding `CCCCC(CC)COCCCN` (stereo not given), the Potency entry is “inactive”.

Regarding `COc1ccc2c(c1)c(CC(=O)OC/C=C(\C)CC/C=C(\C)CCC=C(C)C)c(C)n2C(=O)c1ccc(Cl)cc1`, the Potency result is “inactive”.

Turning to `C=CC(C)(C)O`, the Potency entry was “inactive”.

Take `COc1c(C)c2c(c(O)c1C/C=C(\C)CCC(=O)O)C(=O)OC2`: the Potency result was “inactive”.

`N[C@H](Cc1c[nH]c2ccccc12)C(=O)O`: the Potency entry is “inactive”.

As to `O=S(O)O`, the activity change, negative = cytotoxicity is 3.71% [at 18.9 µM] (inactive).

Turning to `COc1cc2nc(N3CCN(C(=O)C4COc5ccccc5O4)CC3)nc(N)c2cc1OC` (stereo not given), the Potency entry is “inactive”.

Consider `CCc1cc(Cc2cc(CC)c(N)c(CC)c2)cc(CC)c1N`, for which the Potency entry was “inactive”.

As for `CC(C)(C)OC(=O)N1C[C@@H](F)C[C@H]1C(=O)O`, the Potency entry was “inactive”.

On to `Oc1ccc2ccccc2c1`, for which the Potency result was “inactive”.

For the compound `CCc1c2c(nc3ccc(OC(=O)N4CCC(N5CCCCC5)CC4)cc13)-c1cc3c(c(=O)n1C2)COC(=O)[C@]3(O)CC`, the Potency result was “inactive”.

For `COC(=O)C(C)Oc1ccc(Oc2ncc(C(F)(F)F)cc2Cl)cc1` (stereo not given), the Potency entry was “inactive”.

For `Clc1ccc2c(c1)C(N1CCNCC1)=Nc1ccccc1O2`, the Potency entry was “inactive”.

As for `C=CCCCCCCCCOC(C)=O`, the Potency entry was “inactive”.

For `O=C(O)c1cc(O)c2ccccc2c1O`, the Potency result is “inactive”.

Consider `CC(C)(C)c1cc(Cc2cc(C(C)(C)C)c(O)c(C(C)(C)C)c2)cc(C(C)(C)C)c1O`, for which the Potency entry was “inactive”.

With `CCCCC(CC)COC(=O)c1ccc(O)cc1` (stereo not given), the Potency result was “inactive”.

For the compound `CCCCCCO`, the Potency entry was “inactive”.

On to `CC(C)c1ccccc1C(C)C`, for which the Potency result was “inactive”.

Consider `Cc1ccc(Cl)cc1Cl`, for which the Potency result is “inactive”.

As to `CC(=O)c1ccccc1`, the Potency entry was “inactive”.

In the case of `CCCCC(=O)N(C)C`, the Potency entry is “inactive”.

With `Cc1ncc([N+](=O)[O-])n1CCO`, the Potency entry was “inactive”.

`CC(CN1CC(=O)NC(=O)C1)N1CC(=O)NC(=O)C1` (stereo not given): the Potency result was “inactive”.

As to `CC[C@H](c1ccc(O)cc1)[C@@H](CC)c1ccc(O)cc1`, the Potency entry was “inactive”.

Regarding `CNCCO`, the Potency result was “inactive”.

Consider `CC(C)CCCC(C)CCCC(C)CCCCC(C)CCCC(C)CCCC(C)C` (stereo not given), for which the Potency entry is “inactive”.
